Experimental data from PubChem BioAssay AID1159580 (chemical genetic matrix, 2015).
Among all 5,500 compounds or so, about 2,000 (36%) were called active. About 18% were inconclusive and are not listed. Cut-off read from the data, not from the text of the source: active = normalized growth mostly below about 0.91 (no sharp cut-off); inconclusive = no clear call, values can overlap the other calls; inactive = mostly above about 0.92. The list shows a part of the results.

Assay: chemical genetic growth profiling, strain panel (AID 1159580);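 note: tested at 20 µM; growth read once vehicle control cultures reached saturation at 30 °C; 1 = growth at the plate median or of vehicle wells; lower values mean less growth of the strain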
Settings: S. cerevisiae deletion strains, growth OD

Measured: normalized growth

CCCC[C@@H](CC)COC(=O)c1ccccc1O
inactive: locus YHR030C, strain SLT2, hits give low values 0.979 | locus YHR079C, strain IRE1, hits give low values 0.99 | locus YJL095W, strain BCK1, hits give low values 1.02 | locus YJR066W, strain TOR1, hits give low values 0.938 | locus YLR113W, strain HOG1, hits give low values 0.974 | locus YNL183C, strain NPR1, hits give low values 0.958 | locus YOR231W, strain MKK1, hits give low values 0.984 | locus YPL256C, strain CLN2, hits give low values 0.994
